# Results from PubChem BioAssay (Tox21).
# Several values for one entry are separate records, joined by “and”; a condition that tells them apart may be missing. Identical values can stand only once. Inconclusive results are not listed. A call without a number means that no potency is given here. Activity calls are given as the source filed them. Calls come from the whole dose curve.
# Biological target: 5-hydroxytryptamine receptor 2A (Homo sapiens) (UniProt P28223)
# Assay: 5-hydroxytryptamine receptor 2A (HTR2A) small molecule antagonists, cell-based qHTS assay (AID 1963586); note: nearly all actives have a fitted effect of over 45% in size
# Details: HTR2A-CHO cells, DOI-induced calcium flux, fluorescence; series mostly up to 61.5 µM
# Summary of the method: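 Antagonist-mode intracellular calcium assay: DOI (4 nM) added after 5 min compound pre-incubation at room temperature to dye-loaded HTR2A-CHO cells. Fluorescence followed for 3 min, sampled every second.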
# Potency is the fitted concentration of half-maximal effect.
# Sequence of 5-hydroxytryptamine receptor 2A (Homo sapiens) (P28223 whole entry, looked up): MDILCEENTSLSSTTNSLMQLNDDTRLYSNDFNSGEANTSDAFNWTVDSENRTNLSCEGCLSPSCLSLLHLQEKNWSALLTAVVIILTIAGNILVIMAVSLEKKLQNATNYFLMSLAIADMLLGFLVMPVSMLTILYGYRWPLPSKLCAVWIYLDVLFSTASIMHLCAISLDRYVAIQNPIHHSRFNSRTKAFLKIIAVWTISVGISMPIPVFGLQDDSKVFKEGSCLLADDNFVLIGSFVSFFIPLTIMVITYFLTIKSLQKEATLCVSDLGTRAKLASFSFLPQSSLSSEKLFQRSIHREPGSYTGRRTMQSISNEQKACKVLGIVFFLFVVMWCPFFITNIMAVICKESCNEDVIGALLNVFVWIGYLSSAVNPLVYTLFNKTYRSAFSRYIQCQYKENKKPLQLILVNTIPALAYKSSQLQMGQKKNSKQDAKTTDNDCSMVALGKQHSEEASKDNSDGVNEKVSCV
row,SMILES,Potency
1,CCC(N)(CO)CO,inactive
2,CCCCOC(=O)CCS,inactive
3,CC(=O)S[C@H](C(=O)N[C@H]1Cc2ccccc2[C@H]2CCC[C@@H](C(=O)O)N2C1=O)C(C)C,inactive
4,CCCCCCCCCOS(=O)(=O)O,inactive
5,COC(=O)c1ccc([N+](=O)[O-])cc1,inactive
6,COC(=O)Cc1cccc2ccccc12,inactive
7,CCCCCCCCCCCC(=O)OC[C@@H](O)[C@H]1OC[C@H](OCCO)[C@H]1OCCO,inactive
8,CCCCCCCC(=O)OCCCCCC,inactive
9,CC(=O)NC(Cc1ccccc1)C(=O)O (stereo unspecified),inactive
10,Cc1nc2ccccc2s1,inactive
11,CCO[Si](C)(C)OCC,inactive
12,Cc1nc(-c2ccc3c(c2)CCN(CCC2CCC(NC(=O)/C=C/c4ccc(F)cc4)CC2)CC3)no1 (stereo unspecified),inactive
13,O=C(O)CCS,3.41 µM (active)
14,CCN(CC#N)c1cccc(C)c1,inactive
15,CC(C)(C)c1ccc(O)c(C(C)(C)C)c1,23.7 µM (active)
16,CC12CC3CC(C)(C1)CC(N)(C3)C2,inactive
17,O=C(/N=N/C(=O)OCc1ccccc1)OCc1ccccc1,inactive
18,CC(C)C(=O)O,inactive
19,c1ccc2cc3c4ccccc4c4ccccc4c3cc2c1,inactive
20,CO[Si](CCCNCCC[Si](OC)(OC)OC)(OC)OC,inactive

row,SMILES,Potency
1,CCCCCCCCS(=O)(=O)Cl,inactive
2,C=Cc1ccccn1,inactive
3,Nc1ccc(S(=O)(=O)Nc2ccc(Cl)nn2)cc1,inactive
4,COC(=O)c1ccccc1C(=O)O,inactive
5,CC(=O)SC[C@@H](C)C(=O)N1CCC[C@H]1C(=O)N[C@@H](Cc1ccccc1)C(=O)O,inactive
6,CCCCCCCCCCCCCC,inactive
7,COc1cc(/C=C/C(=O)O[C@H]2CC[C@]34C[C@]35CC[C@]3(C)[C@@H]([C@H](C)CCC=C(C)C)CC[C@@]3(C)[C@@H]5CC[C@H]4C2(C)C)ccc1O,inactive
8,CC/C=C\CCOC(=O)C(C)C,inactive
9,O=C1CC2CC1C1CCCC21 (stereo unspecified),inactive
10,CC1CNCC(C)O1 (stereo unspecified),inactive
11,Cc1ccc(C2OC[C@@H]3OC(c4ccc(C)cc4)O[C@H]([C@H](O)CO)[C@@H]3O2)cc1 (stereo partly specified),inactive
12,CCCCC(O)/C=C(C)/C=C/C=C/C(=O)N1CCCC1=O (stereo unspecified),inactive
13,CC/C=C\CCO,inactive
14,O=C(O)c1cc(=O)[nH]c(=O)[nH]1,inactive
15,CC12CCC(C1)C(C)(C)C2O (stereo unspecified),inactive
16,O=C(C(=O)c1ccccc1)c1ccccc1,inactive
17,CCOC(=O)c1cc(=O)c2c(OCC(COc3cccc4oc(C(=O)OCC)cc(=O)c34)OC(=O)[C@@H](N)CCCCN)cccc2o1,inactive
18,COc1ccc(C)cc1,inactive
19,O=S(=O)(O)CCN1CCN(CCO)CC1,inactive

# Biological target: 5-hydroxytryptamine receptor 2A (Homo sapiens) (UniProt P28223)
# Assay: 5-hydroxytryptamine receptor 2A (HTR2A) small molecule agonists, cell-based qHTS assay (AID 1963587); note: nearly all actives have a fitted effect of over 30% in size
# Details: HTR2A-CHO cells, calcium flux fluorescence, agonist mode; series mostly up to 76.8 µM
# Summary of the method: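 CHO cells stably expressing human HTR2A, plated 18 h, loaded with calcium dye 1 h at 37 C. Agonist mode: compounds added and intracellular calcium fluorescence recorded kinetically for 2 min at 1 sec intervals.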
row,SMILES,Potency
1,CCCCOC(=O)CCS,inactive
2,CCCCCCCCCOS(=O)(=O)O,inactive
3,COC(=O)c1ccc([N+](=O)[O-])cc1,inactive
4,COC(=O)Cc1cccc2ccccc12,inactive
5,CCCCCCCCCCCC(=O)OC[C@@H](O)[C@H]1OC[C@H](OCCO)[C@H]1OCCO,inactive
6,CCCCCCCC(=O)OCCCCCC,inactive
7,CC(=O)NC(Cc1ccccc1)C(=O)O (stereo unspecified),inactive
8,Cc1nc2ccccc2s1,inactive
9,CCO[Si](C)(C)OCC,inactive
10,CC(C)(C)c1ccc(O)c(C(C)(C)C)c1,34.5 µM (active) and 27.5 µM (active)
11,O=C(/N=N/C(=O)OCc1ccccc1)OCc1ccccc1,inactive
12,CO[Si](CCCNCCC[Si](OC)(OC)OC)(OC)OC,inactive
13,CCCCCCCCS(=O)(=O)Cl,inactive
14,C=Cc1ccccn1,inactive
15,COC(=O)c1ccccc1C(=O)O,inactive
16,CC(=O)SC[C@@H](C)C(=O)N1CCC[C@H]1C(=O)N[C@@H](Cc1ccccc1)C(=O)O,inactive
17,COc1cc(/C=C/C(=O)O[C@H]2CC[C@]34C[C@]35CC[C@]3(C)[C@@H]([C@H](C)CCC=C(C)C)CC[C@@]3(C)[C@@H]5CC[C@H]4C2(C)C)ccc1O,inactive
18,CC/C=C\CCOC(=O)C(C)C,inactive
19,O=C1CC2CC1C1CCCC21 (stereo unspecified),inactive
20,CC1CNCC(C)O1 (stereo unspecified),inactive
21,CCCCC(O)/C=C(C)/C=C/C=C/C(=O)N1CCCC1=O (stereo unspecified),inactive
22,CC/C=C\CCO,inactive
23,O=C(O)c1cc(=O)[nH]c(=O)[nH]1,inactive
24,O=C(C(=O)c1ccccc1)c1ccccc1,inactive
25,CCOC(=O)c1cc(=O)c2c(OCC(COc3cccc4oc(C(=O)OCC)cc(=O)c34)OC(=O)[C@@H](N)CCCCN)cccc2o1,inactive
26,O=S(=O)(O)CCN1CCN(CCO)CC1,inactive

# Biological target: Muscarinic acetylcholine receptor M1 (Homo sapiens) (UniProt P11229)
# Assay: Cholinergic receptor muscarinic 1 (CHRM1) small molecule antagonists, cell-based qHTS assay (AID 1963588); note: nearly all actives have a fitted effect of over 40% in size
# Details: CHRM1-CHO antagonist mode, calcium flux fluorescence; series mostly up to 61.5 µM
# Summary of the method: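 CHRM1-CHO calcium-flux assay, antagonist mode. Cells were seeded 18 h, dye-loaded 1 h at 37 C and given compound for 5 min at RT, then acetylcholine was added at 50nM. FDSS fluorescence was read 3 min; 15 concentrations, three runs.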
# Sequence of Muscarinic acetylcholine receptor M1 (Homo sapiens) (P11229 whole entry, looked up): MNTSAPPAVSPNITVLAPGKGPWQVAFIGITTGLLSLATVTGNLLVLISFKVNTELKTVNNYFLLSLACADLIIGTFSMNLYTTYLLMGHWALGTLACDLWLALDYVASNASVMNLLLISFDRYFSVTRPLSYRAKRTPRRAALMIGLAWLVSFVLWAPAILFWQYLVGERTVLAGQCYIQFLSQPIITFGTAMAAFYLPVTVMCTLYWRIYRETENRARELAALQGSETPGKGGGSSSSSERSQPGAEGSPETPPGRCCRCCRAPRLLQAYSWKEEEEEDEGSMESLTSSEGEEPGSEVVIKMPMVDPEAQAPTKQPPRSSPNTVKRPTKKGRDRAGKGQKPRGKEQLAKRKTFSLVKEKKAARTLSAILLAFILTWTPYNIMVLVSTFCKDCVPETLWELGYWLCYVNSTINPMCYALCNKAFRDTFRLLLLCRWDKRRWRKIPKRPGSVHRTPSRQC
row,SMILES,Potency
1,CCC(N)(CO)CO,inactive
2,CCCCOC(=O)CCS,inactive
3,CC(=O)S[C@H](C(=O)N[C@H]1Cc2ccccc2[C@H]2CCC[C@@H](C(=O)O)N2C1=O)C(C)C,inactive
4,CCCCCCCCCOS(=O)(=O)O,inactive
5,CC(=O)NC(Cc1ccccc1)C(=O)O (stereo unspecified),inactive
6,Cc1nc(-c2ccc3c(c2)CCN(CCC2CCC(NC(=O)/C=C/c4ccc(F)cc4)CC2)CC3)no1 (stereo unspecified),0.266 µM (active)
7,O=C(O)CCS,inactive
8,CCN(CC#N)c1cccc(C)c1,inactive
9,CC12CC3CC(C)(C1)CC(N)(C3)C2,inactive
10,CC(C)C(=O)O,inactive
11,c1ccc2cc3c4ccccc4c4ccccc4c3cc2c1,inactive
12,C=Cc1ccccn1,inactive
13,Nc1ccc(S(=O)(=O)Nc2ccc(Cl)nn2)cc1,inactive
14,COC(=O)c1ccccc1C(=O)O,inactive
15,CC(=O)SC[C@@H](C)C(=O)N1CCC[C@H]1C(=O)N[C@@H](Cc1ccccc1)C(=O)O,inactive
16,CCCCCCCCCCCCCC,inactive
17,COc1cc(/C=C/C(=O)O[C@H]2CC[C@]34C[C@]35CC[C@]3(C)[C@@H]([C@H](C)CCC=C(C)C)CC[C@@]3(C)[C@@H]5CC[C@H]4C2(C)C)ccc1O,inactive
18,CC/C=C\CCOC(=O)C(C)C,inactive
19,Cc1ccc(C2OC[C@@H]3OC(c4ccc(C)cc4)O[C@H]([C@H](O)CO)[C@@H]3O2)cc1 (stereo partly specified),inactive
20,CC12CCC(C1)C(C)(C)C2O (stereo unspecified),inactive
21,COc1ccc(C)cc1,inactive
